# Where “and” joins values, the source holds several entries; their conditions need not be identical. Equal values may be shown once. Results filed as inconclusive are left out. The source holds several records for some structures; these can differ, active in one and inactive in another. Calls of active or inactive are those of the source. The calls were made as follows: active = hit-call score of the fitted dose curve at least 0.9, where 1 is the maximum; inconclusive = response in the unintended direction; inactive = score below 0.9.
# Target: Bile acid receptor (Homo sapiens) (UniProt Q96RI1)
# Experiment: OT_FXR_FXRSRC1_0480: Odyssey Thera (OT) 8-hour HEK293T Protein-Complementation Assay for Farnesoid X receptor/SRC-1 Co-activator (AID 2283383)
# In short: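 Readings were taken 8 h after dosing HEK293T cells in a split-reporter complementation format pairing FXR with SRC-1. Increased fluorescence relative to DMSO-treated wells defined activity.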
# Sequence of Bile acid receptor (Homo sapiens) (Q96RI1 whole entry, looked up): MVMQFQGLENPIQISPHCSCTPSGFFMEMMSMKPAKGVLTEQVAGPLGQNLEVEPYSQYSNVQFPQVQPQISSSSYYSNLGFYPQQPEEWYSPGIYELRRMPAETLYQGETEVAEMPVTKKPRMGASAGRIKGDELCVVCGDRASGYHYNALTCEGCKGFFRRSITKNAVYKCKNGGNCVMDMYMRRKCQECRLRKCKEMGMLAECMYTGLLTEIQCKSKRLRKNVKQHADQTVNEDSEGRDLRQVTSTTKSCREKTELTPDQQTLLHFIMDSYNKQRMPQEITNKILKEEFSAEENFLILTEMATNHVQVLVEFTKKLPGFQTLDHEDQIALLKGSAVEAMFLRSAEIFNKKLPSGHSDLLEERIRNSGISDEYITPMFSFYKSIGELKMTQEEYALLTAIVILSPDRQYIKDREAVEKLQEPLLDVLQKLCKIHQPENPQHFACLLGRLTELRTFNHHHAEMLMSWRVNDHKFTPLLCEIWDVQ
SMILES,AC50,outcome
Cc1cc2c3c(c1)C(c1ccccc1)=N[C@@H](NC(=O)c1ccncc1)C(=O)N3CC2,20.8 µM (active),–
OCC(O)CO,–,inactive
C[C@]12CCC(=O)C=C1CC[C@@H]1[C@@H]2CC[C@]2(C)C(=O)CC[C@@H]12,26.8 µM (active) and 19.3 µM (active) and 27.1 µM (active),–
c1ccc(-c2ccccc2)cc1,–,inactive
COc1ccc(O)c(C(C)(C)C)c1,–,inactive
C[C@]12CCC(=O)C=C1CC[C@@H]1[C@@H]2CC[C@@]2(C)[C@H]1CC[C@]2(C)O,16.1 µM (active) and 16.7 µM (active) and 11.7 µM (active),inactive
Cc1cc(O)ccc1Cl,–,inactive
ClC(Cl)=C(c1ccc(Cl)cc1)c1ccc(Cl)cc1,85 µM (active) and 83.5 µM (active) and 85.1 µM (active),–
Oc1ccc(Cl)cc1Cl,–,inactive
O=NN(c1ccccc1)c1ccccc1,–,inactive
CCC(C)(c1ccc(O)cc1)c1ccc(O)cc1,12.1 µM (active),inactive
CC1=C2C[C@H]3[C@@H](CC=C4C[C@@H](O)CC[C@@]43C)[C@@H]2CC[C@]12O[C@@H]1C[C@H](C)CN[C@H]1[C@H]2C,–,inactive
CCCCCCCCCC[N+](C)(C)CCCCCCCCCC,–,inactive

# Target: Bile acid receptor (Homo sapiens) (UniProt Q96RI1)
# Experiment: OT_FXR_FXRSRC1_1440: Odyssey Thera (OT) 24-hour HEK293T Protein-Complementation Assay for Farnesoid X receptor/SRC-1 Co-activator (AID 2283384)
# In short: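 Single endpoint, analysed for increased fluorescence against DMSO controls. HEK293T cells carrying FXR and SRC-1 linked to complementary reporter halves were exposed to chemicals for 24 h before reading.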
SMILES,AC50,outcome
Cc1cc2c3c(c1)C(c1ccccc1)=N[C@@H](NC(=O)c1ccncc1)C(=O)N3CC2,32.8 µM (active),–
OCC(O)CO,–,inactive
C[C@]12CCC(=O)C=C1CC[C@@H]1[C@@H]2CC[C@]2(C)C(=O)CC[C@@H]12,28.7 µM (active) and 30.7 µM (active),inactive
COc1ccc(O)c(C(C)(C)C)c1,–,inactive
C[C@]12CCC(=O)C=C1CC[C@@H]1[C@@H]2CC[C@@]2(C)[C@H]1CC[C@]2(C)O,23.5 µM (active) and 27.9 µM (active) and 33.2 µM (active),inactive
Cc1cc(O)ccc1Cl,34.7 µM (active),–
ClC(Cl)=C(c1ccc(Cl)cc1)c1ccc(Cl)cc1,93 µM (active) and 84.9 µM (active) and 88.2 µM (active),–
Oc1ccc(Cl)cc1Cl,–,inactive
O=NN(c1ccccc1)c1ccccc1,–,inactive
O=C(O)C(F)(F)C(F)(F)C(F)(F)C(F)(F)C(F)(F)C(F)(F)C(F)(F)C(F)(F)F,–,inactive
CCC(C)(c1ccc(O)cc1)c1ccc(O)cc1,30.2 µM (active) and 32.2 µM (active),inactive
CC1=C2C[C@H]3[C@@H](CC=C4C[C@@H](O)CC[C@@]43C)[C@@H]2CC[C@]12O[C@@H]1C[C@H](C)CN[C@H]1[C@H]2C,–,inactive
CCCCCCCCCC[N+](C)(C)CCCCCCCCCC,–,inactive

# Target: Retinoic acid receptor RXR-alpha (Homo sapiens) (UniProt P19793)
# Experiment: OT_NURR1_NURR1RXRa_0480: Odyssey Thera (OT) 8-hour HEK293T Protein Complementation Assay for Nurr1/retinoid X receptor (RXR) (AID 2283385)
# In short: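 Gain in fluorescent complementation signal over DMSO, measured 8 hours after chemical dosing of human kidney HEK293T cells, indicated enhanced Nurr1–RXRα association.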
# Sequence of Retinoic acid receptor RXR-alpha (Homo sapiens) (P19793 whole entry, looked up): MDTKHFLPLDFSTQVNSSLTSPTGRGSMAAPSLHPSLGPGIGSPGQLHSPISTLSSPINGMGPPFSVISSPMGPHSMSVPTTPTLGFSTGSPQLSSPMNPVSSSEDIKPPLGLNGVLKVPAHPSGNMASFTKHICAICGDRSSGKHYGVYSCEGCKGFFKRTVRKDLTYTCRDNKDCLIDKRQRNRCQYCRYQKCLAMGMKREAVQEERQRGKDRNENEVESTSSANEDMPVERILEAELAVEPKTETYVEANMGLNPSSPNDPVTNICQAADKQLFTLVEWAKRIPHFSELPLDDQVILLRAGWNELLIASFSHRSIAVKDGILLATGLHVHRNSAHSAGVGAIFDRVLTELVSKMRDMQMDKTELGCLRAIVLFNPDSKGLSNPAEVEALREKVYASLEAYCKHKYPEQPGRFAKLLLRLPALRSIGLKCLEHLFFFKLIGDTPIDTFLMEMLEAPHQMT
SMILES,AC50,outcome
Cc1cc2c3c(c1)C(c1ccccc1)=N[C@@H](NC(=O)c1ccncc1)C(=O)N3CC2,62 µM (active),inactive
Oc1c(Cl)c(Cl)c(Cl)c(Cl)c1Cl,–,inactive
OCC(O)CO,–,inactive
ClC1=C(Cl)[C@]2(Cl)[C@@H]3[C@@H]4C[C@@H]([C@H]5O[C@@H]45)[C@@H]3[C@@]1(Cl)C2(Cl)Cl,77.7 µM (active) and 81.5 µM (active),–
CCC(=O)O[C@H]1CC[C@H]2[C@@H]3CCC4=CC(=O)CC[C@]4(C)[C@H]3CC[C@]12C,42.7 µM (active) and 57.9 µM (active),inactive
C[C@]12CCC(=O)C=C1CC[C@@H]1[C@@H]2CC[C@]2(C)C(=O)CC[C@@H]12,–,inactive
Cc1ccccc1CO[C@@H]1C[C@@]2(C(C)C)CC[C@]1(C)O2,81.2 µM (active),–
Oc1ccc(C(c2ccc(O)cc2)(C(F)(F)F)C(F)(F)F)cc1,–,inactive
O=C(O)C(F)(F)C(F)(F)C(F)(F)C(F)(F)C(F)(F)C(F)(F)C(F)(F)C(F)(F)C(F)(F)F,–,inactive
COc1ccc(O)c(C(C)(C)C)c1,–,inactive
C[C@]12CCC(=O)C=C1CC[C@@H]1[C@@H]2CC[C@@]2(C)[C@H]1CC[C@]2(C)O,–,inactive
Cc1cc(O)ccc1Cl,–,inactive
Nc1ccc(-c2ccc(N)cc2)cc1,–,inactive
Cc1cc(-c2ccc(N)c(C)c2)ccc1N,–,inactive
COS(=O)(=O)OC,–,inactive
Cc1ccc(O)c(C)c1,–,inactive
ClC(Cl)=C(c1ccc(Cl)cc1)c1ccc(Cl)cc1,78.3 µM (active) [middle of 4 runs],–
Oc1ccc(Cl)cc1Cl,–,inactive
O=NN(c1ccccc1)c1ccccc1,–,inactive
O=C(N[C@H]1CN2CCC1CC2)c1cc2ccoc2cn1,–,inactive
O=C(O)C(F)(F)C(F)(F)C(F)(F)C(F)(F)C(F)(F)C(F)(F)C(F)(F)C(F)(F)F,–,inactive
CC#Cc1cc(C)nc(Nc2ccccc2)n1,–,inactive
CCC(C)(c1ccc(O)cc1)c1ccc(O)cc1,30.8 µM (active) and 67 µM (active) and 68.3 µM (active),inactive
CC1=C2C[C@H]3[C@@H](CC=C4C[C@@H](O)CC[C@@]43C)[C@@H]2CC[C@]12O[C@@H]1C[C@H](C)CN[C@H]1[C@H]2C,–,inactive
CC(C)(O)C(=O)Nc1ccc([N+](=O)[O-])c(C(F)(F)F)c1,–,inactive
CCCN(CCC)N=O,–,inactive
CCCCCCOC(=O)c1ccccc1C(=O)OCCCCCC,–,inactive
